Data on 13 compounds can be found in ChEMBL document CHEMBL3433997, “St. Jude Leishmania screening dataset” (2016).

The structures appear in SMILES notation.

Format in all cases: functional
Experiment [1] concerns the target Solute carrier family 2, facilitated glucose transporter member 1 (Homo sapiens) (UniProt P11166). In words: ST_JUDE_LEISH: Cytotoxicity at 2uM final concentration against transgenic Leishmania Mexicana promastigotes LmGLUT1 that are glucose transport deficient and complemented with the human glucose transporter GLUT1. Activity is measured by DNA content using SYBR green in vitro.

Experiment [2] concerns the target Hexose transporter 1 (Plasmodium falciparum) (UniProt O97467). In words: ST_JUDE_LEISH: Cytotoxicity at 2uM final concentration against transgenic Leishmania Mexicana promastigotes LmPfHT that are glucose transport deficient and complemented with the Plasmodium falciparum hexose transporter. Activity is measured by DNA content using SYBR green in vitro.
Experiment [3] deals with Glucose transporter (Leishmania mexicana) (UniProt O61059). Nature of the experiment: ST_JUDE_LEISH: Cytotoxicity at 2uM final concentration against transgenic Leishmania Mexicana promastigotes LmGT2 that are glucose transport deficient and complemented with the L. Mexicana glucose transporter 2. Activity is measured by DNA content using SYBR green in vitro.

As a reminder, the inhibition is the change of the read-out against control, counted positive when it falls.

Sequence of Solute carrier family 2, facilitated glucose transporter member 1 (Homo sapiens) (P11166 whole entry): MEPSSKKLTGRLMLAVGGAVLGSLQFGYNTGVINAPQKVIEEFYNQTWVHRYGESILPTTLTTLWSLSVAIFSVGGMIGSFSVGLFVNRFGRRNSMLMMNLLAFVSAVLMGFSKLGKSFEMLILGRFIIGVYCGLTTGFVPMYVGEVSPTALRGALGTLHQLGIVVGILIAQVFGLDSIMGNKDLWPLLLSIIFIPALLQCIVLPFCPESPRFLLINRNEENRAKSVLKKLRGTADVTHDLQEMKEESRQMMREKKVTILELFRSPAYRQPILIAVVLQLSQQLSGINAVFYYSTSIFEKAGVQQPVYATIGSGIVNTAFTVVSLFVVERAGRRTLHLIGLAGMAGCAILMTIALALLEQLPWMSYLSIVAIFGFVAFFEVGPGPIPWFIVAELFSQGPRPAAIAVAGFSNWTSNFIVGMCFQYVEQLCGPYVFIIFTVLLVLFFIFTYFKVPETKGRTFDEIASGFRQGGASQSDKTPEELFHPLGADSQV

Regarding `Cc1ccccc1C(=O)Nc1cccc(-c2nc3ncccn3c2C)c1`, the inhibition in experiment [1] is 3.33%; in experiment [2], 3.11%; in experiment [3], 1.25%.

Regarding `CCC[C@@H]([C@@H](CC(C)C)C(=O)N[C@@H](CCC/N=C(/N)NS(C)(=O)=O)C(=O)Nc1nccs1)N(O)C=O`, the inhibition in experiment [1] was 7.57%; in experiment [2], 9.74%; in experiment [3], 6.5%.

In the case of `O=C(Nc1ccc(Cl)cn1)c1sc2ccccc2c1O`, the inhibition turned out to be 3.18% in experiment [1], 3.43% in experiment [2] and 0.99% in experiment [3].

Turning to `CCC(=O)OC(CCN(CC)CC)(c1ccccc1)c1ccccc1`, the inhibition was 1.98% in experiment [1], 1.16% in experiment [2] and 1.58% in experiment [3].

For the compound `O=C(Nc1ccc(Cn2ncc(N3CCCNCC3)c(Cl)c2=O)cc1)Nc1cccc(C(F)(F)F)c1`, the inhibition in experiment [1] is 0.62%; in experiment [2] it was 1.58%; in experiment [3] it was -2.08%.

Regarding `CC1CN(c2ccc(NC(=O)c3cccs3)cc2)CCN1Cc1cccc(F)c1` (centres undefined), the inhibition is -0.49% in experiment [1], -0.85% in experiment [2] and 3.41% in experiment [3].

With `Cn1c(=N)n(CC(=O)N2CCc3ccc(Cl)cc3C2Cc2ccc(Cl)c(Cl)c2)c2ccccc21` (centres undefined), the inhibition in experiment [1] was determined as 0.36%; in experiment [2], 1.29%; in experiment [3], 5.67%.

In the case of `CCc1ccc(-n2cc(C(=O)c3cc(Br)ccc3O)cc(C#N)c2=O)cc1`, the inhibition worked out at 3.35% in experiment [1], 3.08% in experiment [2] and 2.28% in experiment [3].

In the case of `Nc1ccnc2ccc(OCCCCCCc3ccccc3)cc12`, the inhibition was -1.77% in experiment [1], -1.93% in experiment [2] and -1.14% in experiment [3].

As to `CCN(CCCNc1nc(=S)[nH]c2cc(OC)c(OC)cc12)c1ccccc1`, the inhibition in experiment [1] was -0.4%; in experiment [2] it was -1.25%; in experiment [3] it was -4.13%.

Regarding `COc1ccc(-c2ccc(CN(C)C3CCC(NC(=O)c4cc5ccccc5[nH]4)CC3)cc2)cn1` (centres undefined), the figures for the inhibition in experiment [1], in experiment [2] and in experiment [3] were -1.44%, -1.14% and -1.54%, respectively.

For the compound `COc1ccc(Cn2c(Nc3cccc(C(F)(F)F)c3)nc3ccc(C(=O)NCCN4CCCC4)cc32)cc1Cl`, the inhibition worked out at 8.87% in experiment [1], 6.74% in experiment [2] and 14.2% in experiment [3].

As to `O=C(N[C@@H](CC1CCCCC1)C(=O)NC1CCCCC1)c1ccc(O)c(-c2cccc(C(F)(F)F)c2)c1`, the results for the inhibition in experiment [1], in experiment [2] and in experiment [3] were -2.73%, -1.15% and -3.33%, respectively.
